RecA splice inh = Mtb RecA intein splicing inhibition; AID 2221; 0.75% of 290,000 active; inhibition, % (test concentration not listed); cell-free RecA intein splicing, fluorescence; in the data active means inhibition above about 30%
UGM FP inh = inhibitors of M. tuberculosis UDP-galactopyranose mutase; P9WIQ1; purified UGM, fluorescence polarization probe displacement; inhibition, % at 10 µM; 0.06% of 320,000 active; in the data active means inhibition above about 10%, passing the limit was not always enough
Target sequence (P9WIQ1 whole entry, looked up): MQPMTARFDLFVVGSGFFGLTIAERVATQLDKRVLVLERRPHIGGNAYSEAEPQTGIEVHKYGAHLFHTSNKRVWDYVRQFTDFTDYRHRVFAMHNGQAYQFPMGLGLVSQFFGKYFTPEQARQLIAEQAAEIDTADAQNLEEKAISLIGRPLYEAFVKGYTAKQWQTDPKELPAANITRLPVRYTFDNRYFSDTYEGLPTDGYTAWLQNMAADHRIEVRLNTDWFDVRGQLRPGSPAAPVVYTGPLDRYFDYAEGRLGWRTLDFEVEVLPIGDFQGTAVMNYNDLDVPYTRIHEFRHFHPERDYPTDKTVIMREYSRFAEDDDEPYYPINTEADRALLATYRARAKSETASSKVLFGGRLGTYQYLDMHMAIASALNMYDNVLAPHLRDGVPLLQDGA
CCHF vOTU inh-1 = blocks the CCHF virus ovarian tumor domain protease | inhibition, % at 11.5 µM | CCHFV vOTU protease, Pep-AMC fluorescence | AID 651958 | 0.55% of 370,000 active
Mtb betalactam = beta-lactam sensitization of Mtb H37Rv. M. tuberculosis H37Rv growth with meropenem, percent inhibition. inhibition, % at 25 µM. 0.27% of 330,000 active; call rule not given here;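 further: growth measured after seven days incubation then overnight dye step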
Rv3671c inh = Rv3671c (M. tuberculosis) protease inhibition | 0.048% of 320,000 active | inhibition, % at 5.96 µM | P9WHR9; in the data active means inhibition above about 38%;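 further: extracellular domain of Rv3671c used as enzyme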
CCHF vOTU inh-2 = CCHFV vOTU protease inhibition, confirmation | 17% of 1,900 active | shares compounds with CCHF vOTU inh-1 | inhibition, % at 11.5 µM | Recombinant CCHFV vOTU, Pep-AMC fluorescence
Numbers stand for hits. This is a sample that favours compounds with a hit; in the whole collection about 1.2% have one here. Unless noted, no stated cut-off is given here; in the data, active means inhibition above about 30%; inactive means the rest.

O=C(NCCc1ccccc1)OCc1cn(Cc2cccc(Cl)c2)nn1 was read as CCHF vOTU inh-1 inactive.
`Cc1cccc(Nc2nc(N)c([N+](=O)[O-])c(N3CCCC(C)C3)n2)c1` (stereo unspecified) gave RecA splice inh inactive, UGM FP inh inactive, CCHF vOTU inh-1 31, Mtb betalactam inactive, Rv3671c inh inactive and CCHF vOTU inh-2 inactive.
Screening CSc1nc(-c2ccc(Cl)cc2)nn1C(=O)c1ccccc1 returned RecA splice inh inactive, UGM FP inh inactive, CCHF vOTU inh-1 inactive, Mtb betalactam inactive and Rv3671c inh inactive.
Screening c1coc(-c2nc(-c3ccco3)c(-c3ccco3)nc2-c2ccco2)c1 returned UGM FP inh inactive, CCHF vOTU inh-1 35, Mtb betalactam inactive, Rv3671c inh inactive and CCHF vOTU inh-2 inactive.
`CCOC(=O)c1c2c(n(Cc3ccccc3)c1C)C(=O)C(=O)c1ccccc1-2` gave CCHF vOTU inh-1 102.3 and CCHF vOTU inh-2 102.2.
Screening COc1ccccc1CC(=O)Nc1ccc(S(=O)(=O)N2CCN(C)CC2)cc1 returned RecA splice inh inactive, UGM FP inh inactive, CCHF vOTU inh-1 40, Mtb betalactam inactive, Rv3671c inh inactive and CCHF vOTU inh-2 inactive.
For O=C(O)c1cccc2c1C(=O)c1ccccc1C2=O the results were RecA splice inh inactive, UGM FP inh inactive, CCHF vOTU inh-1 inactive, Mtb betalactam inactive and Rv3671c inh inactive.
Screening COC(=O)c1ccc(S(=O)(=O)N2CCC(NC(=O)CCc3ccccc3)CC2)cc1 returned CCHF vOTU inh-1 inactive.
`C=CCOC(=O)c1cc(-c2ccc(/C=C3\C(=O)NC(=O)C(C#N)=C3C)o2)ccc1Cl` gave CCHF vOTU inh-1 33 and CCHF vOTU inh-2 inactive.
Screening O=C(/C=C\Nc1ccccc1Br)c1ccc2c(c1)OCO2 returned RecA splice inh inactive, UGM FP inh inactive, CCHF vOTU inh-1 31.9, Mtb betalactam inactive, Rv3671c inh inactive and CCHF vOTU inh-2 inactive.
For CCCCCCCCN1C(=O)[C@@H](CC(=O)NCCCOCCCC)C[C@@]2(C(=O)OC)C1=C[C@H](C(C)C)O[C@@H]2C1CC1 the results were CCHF vOTU inh-1 35 and CCHF vOTU inh-2 37.
Screening C[C@@H]1CN([C@H](C)CO)S(=O)(=O)c2ccc(-c3ccc(C#N)cc3)cc2O[C@H]1CN(C)C(=O)Nc1cc(F)ccc1F returned CCHF vOTU inh-1 inactive.
For COc1ccc(/C=N/Nc2nnc(C)n2N)cc1OC(C)=O the results were RecA splice inh inactive, UGM FP inh inactive, CCHF vOTU inh-1 93.0, Mtb betalactam inactive, Rv3671c inh inactive and CCHF vOTU inh-2 inactive.
Screening O=C1C(Cl)=C(N2CCN(Cc3ccccc3)CC2)C(=O)N1c1ccccc1 returned RecA splice inh inactive, UGM FP inh inactive, CCHF vOTU inh-1 inactive, Mtb betalactam inactive and Rv3671c inh inactive.
For O=C(Cc1ccccc1)c1ccc(O)cc1O the results were CCHF vOTU inh-1 inactive.
Screening COc1ccccc1-c1cccc2c3c([nH]c12)[C@@H]1C[C@H]2[C@@H](CN1CC3)[C@H](C)ON2C returned CCHF vOTU inh-1 inactive.
`Cc1ccc(NC(=O)NNS(=O)(=O)c2ccc(Br)cc2)cc1` gave RecA splice inh inactive, UGM FP inh inactive, CCHF vOTU inh-1 inactive, Mtb betalactam inactive and Rv3671c inh inactive.
`O=C(Nc1cc([N+](=O)[O-])ccc1O)NC1CCS(=O)(=O)C1` (stereo unspecified) gave UGM FP inh inactive, CCHF vOTU inh-1 36, Mtb betalactam inactive, Rv3671c inh inactive and CCHF vOTU inh-2 inactive.
`CC(C)(C)c1ccc(-c2nnc(SCC(=O)c3ccc4ccccc4c3)n2-c2ccc(Cl)cc2)cc1` gave CCHF vOTU inh-1 inactive.
Screening CCCCCCCCN1C(=O)[C@@H](CC(=O)N2CCN(C(=O)OCC)CC2)C[C@@]2(C(=O)OC)C1=C[C@H](COCc1ccccc1)O[C@@H]2C returned CCHF vOTU inh-1 inactive.
`COC(=O)c1sc(N2C(=O)C(O)=C(C(=O)c3ccc(C)o3)C2c2ccc([N+](=O)[O-])cc2)nc1C` (stereo unspecified) gave RecA splice inh inactive, UGM FP inh inactive, CCHF vOTU inh-1 31, Mtb betalactam inactive, Rv3671c inh inactive and CCHF vOTU inh-2 inactive.
For CC(C)c1ccc(C(c2c(O)c3ccccc3oc2=O)c2c(O)c3ccccc3oc2=O)cc1 the results were CCHF vOTU inh-1 37 and CCHF vOTU inh-2 inactive.
`C#CC(=O)N(c1ccc(OC)cc1OC)C(C(=O)NC1CCCC1)c1cccs1` (stereo unspecified) gave UGM FP inh inactive, CCHF vOTU inh-1 inactive, Mtb betalactam inactive and Rv3671c inh inactive.
COc1ccc(-c2sc3cc(OC)c(OC)cc3c2-c2ccc(O)cc2)cc1 was read as UGM FP inh inactive, CCHF vOTU inh-1 32.6, Mtb betalactam inactive, Rv3671c inh inactive and CCHF vOTU inh-2 inactive.
Screening Oc1cc(CNCc2ccccc2)c(O)cc1CNCc1ccccc1 returned CCHF vOTU inh-1 43 and CCHF vOTU inh-2 inactive.
For O=C(NCc1ccc(Cl)c(Cl)c1)c1cc(C2CCCCN2C(=O)C2CCCCC2)on1 (stereo unspecified) the results were CCHF vOTU inh-1 31 and CCHF vOTU inh-2 inactive.
`CCOc1cc(C2C3=C(CCCC3=O)NC3=C2C(=O)CCC3)cc(Cl)c1O` gave RecA splice inh inactive, UGM FP inh inactive, CCHF vOTU inh-1 inactive, Mtb betalactam inactive and Rv3671c inh inactive.
Screening COc1ccc(C2CC(c3ccccc3OC(C)=O)=NN2C(=O)/C=C/c2ccccc2)cc1OC (stereo unspecified) returned RecA splice inh inactive, UGM FP inh inactive, CCHF vOTU inh-1 inactive, Mtb betalactam inactive and Rv3671c inh inactive.
`C=CCN1C(=O)[C@@H](CC(=O)NCc2cccs2)[C@]2(C(=O)OC)CCCCC=C12` gave CCHF vOTU inh-1 inactive.
For Cn1c(N)c(C(=O)COC(=O)c2ccc([N+](=O)[O-])o2)c(=O)n(C)c1=O the results were RecA splice inh inactive, UGM FP inh inactive, CCHF vOTU inh-1 44, Mtb betalactam inactive, Rv3671c inh inactive and CCHF vOTU inh-2 inactive.
For COc1ccc2nc(-c3ccco3)c(-c3ccco3)nc2c1 the results were RecA splice inh inactive, UGM FP inh inactive, CCHF vOTU inh-1 63, Mtb betalactam inactive, Rv3671c inh inactive and CCHF vOTU inh-2 inactive.
Screening CCn1ccnc1CN1CCCC(C(=O)c2cccc(C(F)(F)F)c2)C1 (stereo unspecified) returned RecA splice inh inactive, UGM FP inh inactive, CCHF vOTU inh-1 inactive, Mtb betalactam inactive and Rv3671c inh inactive.
CCc1ccc(CCNC(=O)OC2CC3CC2[C@H]2CCCCN2C3)cc1 (stereo partly specified) was read as CCHF vOTU inh-1 inactive.
Screening CCOC(=O)[C@]12CCCCC/C=C\1N(Cc1ccc(OC)cc1)C(=O)[C@H]2CC(=O)N1CCCC1 returned CCHF vOTU inh-1 inactive.
Screening Cc1cc2c(cc1C)C(=O)C(Br)=C(N)C2=O returned CCHF vOTU inh-1 78 and CCHF vOTU inh-2 57.
